Consider 25 molecules from PubChem BioAssay AID2490 (National Center for Advancing Translational Sciences (NCATS), 2010).

Activity calls are given as the source filed them. The call rests on the fitted dose curve.

Sequence of Thyroid hormone receptor beta (Homo sapiens) (P10828 whole entry, looked up, the tested form may be a part): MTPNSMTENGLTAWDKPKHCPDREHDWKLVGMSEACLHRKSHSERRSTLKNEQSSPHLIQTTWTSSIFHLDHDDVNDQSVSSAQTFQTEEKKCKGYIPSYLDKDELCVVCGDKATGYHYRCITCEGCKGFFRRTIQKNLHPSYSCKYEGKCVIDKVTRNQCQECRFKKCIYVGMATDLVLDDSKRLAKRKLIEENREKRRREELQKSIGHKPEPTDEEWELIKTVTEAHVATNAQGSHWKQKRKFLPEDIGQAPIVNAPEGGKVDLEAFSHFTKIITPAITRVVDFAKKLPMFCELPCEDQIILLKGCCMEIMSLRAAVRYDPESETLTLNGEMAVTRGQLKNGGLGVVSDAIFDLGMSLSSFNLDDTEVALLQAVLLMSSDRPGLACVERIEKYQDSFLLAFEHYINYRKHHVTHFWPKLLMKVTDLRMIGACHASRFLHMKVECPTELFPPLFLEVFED

In the test the target is Thyroid hormone receptor beta (Homo sapiens) (UniProt P10828). The test can be described thus: Secondary Confirmation Assay for Inhibitors of the Interaction of Thyroid Hormone Receptor and Steroid Receptor Coregulator 2, Texas Red Fluoroprobe. The conditions noted are these: TRb LBD / Texas Red SRC2 peptide fluorescence polarization. An excerpt:
NIH Molecular Libraries Probe Production Network [MLPCN] NIH Chemical Genomics Center [NCGC] MLPCN Grant: DK058080 Assay Provider: R. Kip Guy, St. Jude Children's Research Hospital NCGC Assay Overview: Thyroid receptor (TR) regulates many homeostatic processes including basal metabolism, cardiovascular function, body weight, and lipid trafficking. TR modulators are potential therapeutics for obesity and hyperlipidemias but current thyroid analogs have undesirable side effects, particularly cardiac stimulation. To identify inhibitors that specifically prevent the interaction of TR with the steroid receptor coregulator 2 (SRC2), a fluorescence polarization assay was screened (Arnold et al., 2006). This assay detects the interaction of the ligand-binding domain of human TRb with a Texas Red labeled SRC2 peptide, corresponding to a 20 amino acid region of the nuclear receptor interaction domain. Small molecule inhibitors that block the interaction of TR and SRC2 are detected by a decrease in fluorescence polarization.
NCGC Assay Protocol Summary: Twenty uL/well 0.6 uM TRb and 20 nM Texas Red labeled SRC2-2 in protein buffer (20mM Tris hydrochloride, pH 7.4, 100mM NaCl, 10% glycerol, 1mM EDTA, 0.01% NP-40, 1mM DTT, 1uM T3 and 4% DMSO) was dispensed into black solid 384-well plates (Costar 3710) using a Biomek FX (Beckman Coulter) liquid handling system. Following transfer of 260 nL compound (ranging from 7 nM to 130 uM), the plates were incubated 3 hr at ambient temperature. The plates were read by an Envision (Perkin Elmer) to detect fluorescence polarization of SRC2 Texas Red (555 nm excitation and 632 nm emission). Arnold, L. A.; Estebanez-Perpina, E.; Togashi, M.; Shelat, A.; Ocasio, C. A.; McReynolds, A. C.; Nguyen, P.; Baxter, J. D.; Fletterick, R. J.; Webb, P.; Guy, R. K. A high-throughput screening method to identify small molecule inhibitors of thyroid hormone receptor coactivator binding. Sci STKE 2006, p 13.
Take `CS(=O)(=O)c1ccc(C(=O)OCC(=O)N2CCN(CCC3CCCCC3)CC2)cc1[N+](=O)[O-]`: the Potency was 7.6 µM (active).

With `N#Cc1ncc(C(=O)OCC(=O)NC2C3CC4CC(C3)CC2C4)cn1` (stereo not given), the call was inactive.

As for `CC1(C)C2CCC1(C)C(NC(=O)COC(=O)c1ccc(S(C)(=O)=O)c([N+](=O)[O-])c1)C2` (stereo not given), the Potency was 4.3 µM (active).

Consider `CS(=O)(=O)c1ccc(C(=O)OCC(=O)NCC2CCCO2)cc1[N+](=O)[O-]` (stereo not given), for which the molecule was classed as inactive.

As to `CC(OC(=O)c1ccc(S(C)(=O)=O)c([N+](=O)[O-])c1)C(=O)NC12CC3CC(CC(C3)C1)C2` (stereo not given), the Potency is 2.1 µM (active).

Turning to `CS(=O)(=O)c1ccc(C(=O)OCC(=O)N2CCN(Cc3ccccc3)CC2)cc1[N+](=O)[O-]`, the Potency was 15.3 µM (active).

On to `CS(=O)(=O)c1ccc(C(=O)OCC(=O)N2CC(=O)Nc3ccccc32)cc1[N+](=O)[O-]`, for which the Potency is 3.8 µM (active).

In the case of `CCc1nc(-c2ccc(S(C)(=O)=O)c([N+](=O)[O-])c2)sc1C(=O)NC1C2CC3CC(C2)CC1C3` (stereo not given), the Potency is 3 µM (active).

For the molecule `CCN1CCN(C(=O)COC(=O)c2ccc(S(C)(=O)=O)c([N+](=O)[O-])c2)CC1C` (stereo not given), the result was inactive.

In the case of `C[S+](=O)([O-])c1ccc(C(=O)OCC(=O)NC2C3CC4CC(C3)CC2C4)cc1` (stereo not given), the molecule was called inactive.

As for `O=C(COC(=O)c1cc([N+](=O)[O-])ccc1F)NC1C2CC3CC(C2)CC1C3` (stereo not given), the result was inactive.

For `O=C(COC(=O)c1cccc([N+](=O)[O-])c1)NC1C2CC3CC(C2)CC1C3` (stereo not given), the molecule was classed as inactive.

As for `CS(=O)(=O)c1ccc(C(=O)OCC(=O)N2CCNc3ccccc32)cc1[N+](=O)[O-]`, the Potency was 1.1 µM (active).

`CN1CCN(C(=O)COC(=O)c2ccc(S(C)(=O)=O)c([N+](=O)[O-])c2)CC1`: the result was inactive.

Consider `CN(C(=O)COC(=O)c1ccc(S(C)(=O)=O)c([N+](=O)[O-])c1)c1ccccc1`, for which the Potency is 1.6 µM (active).

Consider `O=C(COC(=O)c1ccc(F)c([N+](=O)[O-])c1)NC1C2CC3CC(C2)CC1C3` (stereo not given), for which the Potency was 14.3 µM (active).

Turning to `CCCC1CCN(C(=O)COC(=O)c2ccc(S(C)(=O)=O)c([N+](=O)[O-])c2)CC1`, the Potency is 3.3 µM (active).

Take `O=C(COC(=O)c1ccc(C(F)(F)F)cc1)NC(=O)C1CCCCC1`: the molecule was classed as inactive.

`O=C(COC(=O)c1ccc2ncsc2c1)NC(=O)C1CCCCC1`: the molecule was called inactive.

On to `CS(=O)(=O)c1ccc(C(=O)OCC(=O)N2CCN(c3ccccc3)CC2)cc1[N+](=O)[O-]`, for which the Potency is 24.7 µM (active).

As to `CS(=O)(=O)c1ccc(C(=O)NCC(=O)NC2C3CC4CC(C3)CC2C4)cc1[N+](=O)[O-]` (stereo not given), the Potency is 11.3 µM (active).

In the case of `CS(=O)(=O)c1ncc(C(=O)OCC(=O)NC2C3CC4CC(C3)CC2C4)cn1` (stereo not given), the Potency was 3.2 µM (active).

In the case of `COc1cccc(CNC(=O)COC(=O)c2ccc(S(C)(=O)=O)c([N+](=O)[O-])c2)c1`, the Potency is 64.6 µM (active).

Turning to `C[S+](=O)([O-])c1ccc(C(=O)OCC(=O)N2CCNC(=O)C2)cc1[N+](=O)[O-]`, the result was inactive.

As for `Cc1ccc(F)cc1NC(=O)COC(=O)c1ccc(S(C)(=O)=O)c([N+](=O)[O-])c1`, the call was inactive.
